Several values for one entry are separate records, joined by “and”; a condition that tells them apart may be missing. Identical values can stand only once. Inconclusive results are not listed. Activity calls are given as the source filed them. Unless noted, calls come from the whole dose curve.

In the first assay the target is alpha-glucosidase (Oryza sativa, rice) (UniProt Q653V4). Description: Counterscreen for Glucocerebrosidase Inhibitors: qHTS Assay for Rice alpha-Glucosidase at pH 5.0 (AID 997; active = well fitted curve in the direction sought with a large enough effect;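 note: 0% = full activity with enzyme and -100% = basal without enzyme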). The following applies: rice alpha-glucosidase enzyme activity; series mostly up to 76.9 µM. The method, boiled down: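 Endpoint fluorogenic assay at pH 5.0: compounds (0.7 nM to 77 uM) titrated against 4 nM rice enzyme and 400 uM 4-MU-alpha-glucoside for 20 min at room temperature; NaOH/glycine stop, read ex 365/em 440 nm, Hill-fitted AC50.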
For `Cn1cnc2c(NCc3ccccc3)nc(NCCO)nc21`, the compound was called inactive.
On to `Brc1ccc([C@H]2CN3CCSC3=N2)cc1`, for which the compound was classed as inactive.
On to `NC(N)=NCCCCN=C(N)N`, for which the compound was called inactive.
Regarding `COc1ccccc1N1CCN(CCN2C(=O)CC3(CCCC3)CC2=O)CC1`, the compound was called inactive.
With `C[N+](C)(C)CCO`, the result was inactive.
`O=C1NC(c2cccc([N+](=O)[O-])c2)=CCN1c1ccccc1O`: the outcome was inactive.
Turning to `CN(C)c1cc2c(Nc3ccc4c(cnn4Cc4ccccc4)c3)ncnc2cn1`, the call was inactive.

Tested on in a further assay: not listed separately
Description: Validation of Assay for Modulators of Lamin A Splicing (AID 1459; active = well fitted curve in the direction sought with a large enough effect in the signal ratio; the % refers to the signal ratio;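 note: cells exposed to compound for two days before reading; 0% is about no effect; ratio rise marks activators and ratio drop marks inhibitors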). The following applies: Lamin A splicing dual RFP/GFP fluorescence reporter; series mostly up to 9.22 µM. The method, boiled down: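 S3 HeLa cells stably expressing a lamin A-EGFP splicing minigene and DsRed2 were seeded at 600 cells/well in Opti-MEM with 2% FBS, pin-dosed, and incubated 48 hrs at 37 °C, 5% CO2. Laser-scanning cytometry (488 nm) gave GFP/RFP total intensity ratio.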
Consider `COc1cccc2c1[C@@H]1CN(CCCCn3c(=O)[nH]c4c(sc5ncc(-c6ccccc6)nc54)c3=O)C[C@@H]1CO2`, for which the result was inactive.
Regarding `Cn1cnc2c(NCc3ccccc3)nc(NCCO)nc21`, the result was inactive.
For `Brc1ccc([C@H]2CN3CCSC3=N2)cc1`, the call was inactive.
As for `NC(N)=NCCCCN=C(N)N`, the call was inactive.
Still for that read-out and setting: under `COc1ccccc1N1CCN(CCN2C(=O)CC3(CCCC3)CC2=O)CC1` stands “inactive”.
As for `C[N+](C)(C)CCO`, the result was inactive.
Take `O=C1NC(c2cccc([N+](=O)[O-])c2)=CCN1c1ccccc1O`: the compound was called inactive.
As for `CN(C)c1cc2c(Nc3ccc4c(cnn4Cc4ccccc4)c3)ncnc2cn1`, the compound was classed as inactive.

Tested on in the next assay: not listed separately
Description: qHTS Assay for Lipid Storage Modulators (AID 1519). For activity change, negative = inhibition: % is set by controls: 0 for no effect and ±100 for the full control effect. The following applies: Drosophila S3 cells, BODIPY lipid droplet/cell ratio, laser cytometry; at 25.7 µM (top of the series); cells loaded with oleic acid. The method, boiled down:
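Cells seeded at 5,000 per well were treated with compounds over a concentration series and loaded with oleic acid (400 uM, as added). Lipid droplet fluorescence (488 nm excitation, 500-530 nm channel) was read by laser-scanning cytometry and normalized to 20 uM Triacsin C.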
Turning to `CCOC(=O)NNc1nncc2ccccc12`, the activity change, negative = inhibition is 0.543% (inactive).
On the same count and under the same terms, under `Cc1ncc(CO)c(CO)c1O` stands -0.151% (inactive); under `OC(CCCN1CCCCC1)(c1ccccc1)c1ccccc1`, -0.646% (inactive).
For the compound `O=C(CCCCC(=O)Nc1c(I)cc(I)c(C(=O)O)c1I)Nc1c(I)cc(I)c(C(=O)O)c1I`, the activity change, negative = inhibition is -0.504% (inactive).
Consider `NC(N)=NCCCCN=C(N)N`, for which the activity change, negative = inhibition was -0.421% (inactive).
Still for that read-out and setting: under `CN(C(=O)C(Cl)Cl)c1ccc(OC(=O)c2ccco2)cc1` stands -19.5% (inactive).

The assay is the same for the next values; noted with them: Drosophila S3 cells, BODIPY lipid droplet/cell ratio, laser cytometry; at 57.5 µM (top of the series); cells loaded with oleic acid.
For the compound `COc1cccc2c1[C@@H]1CN(CCCCn3c(=O)[nH]c4c(sc5ncc(-c6ccccc6)nc54)c3=O)C[C@@H]1CO2`, the activity change, negative = inhibition is 0.568% (inactive).
Same read-out and setting: under `CCN(CC)CCOc1ccc(/C(=C(\Cl)c2ccccc2)c2ccccc2)cc1` stands -1.21% (inactive); under `Cn1cnc2c(NCc3ccccc3)nc(NCCO)nc21`, -0.56% (inactive); under `Brc1ccc([C@H]2CN3CCSC3=N2)cc1`, 0.192% (inactive).
For the compound `Cc1ccc2c(Cl)cc(Cl)c(O)c2n1`, the activity change, negative = inhibition is 4.67% (inactive).
On the same count and under the same terms, under `Nc1c2ccccc2nc2ccccc12` stands -13.1% (inactive); under `NCC(=O)O`, -2.71% (inactive); under `COC(=O)c1c(Cl)c(Cl)c(C(=O)OC)c(Cl)c1Cl`, 5.84% (inactive).
`Nc1ncnc2nc[nH]c12`: the activity change, negative = inhibition was 6.5% (inactive).
As for `NC(N)=NCCCCN=C(N)N`, the activity change, negative = inhibition is -1.91% (inactive) and 4.1% (inactive) and 0.28% (inactive).
Regarding `C1N2CN3CN1CN(C2)C3`, the activity change, negative = inhibition was 4.78% (inactive).
Same read-out and setting: the value for `O=C(O)/C=C(\CC(=O)O)C(=O)O` was 3.99% (inactive).

The assay is the same for the next values; noted with them: Drosophila S3 cells, BODIPY lipid droplet/cell ratio, laser cytometry; measured here: cell count channel max response; cells loaded with oleic acid.
Regarding `CCOC(=O)NNc1nncc2ccccc12`, the max response was -3.66%.
Still for that read-out and setting: under `COc1cccc2c1[C@@H]1CN(CCCCn3c(=O)[nH]c4c(sc5ncc(-c6ccccc6)nc54)c3=O)C[C@@H]1CO2` stands 7.98%; under `CCN(CC)CCOc1ccc(/C(=C(\Cl)c2ccccc2)c2ccccc2)cc1`, 9.36%.
`Cn1cnc2c(NCc3ccccc3)nc(NCCO)nc21`: the max response is -34.4%.
Regarding `Brc1ccc([C@H]2CN3CCSC3=N2)cc1`, the max response was -9.46%.
As for `Cc1ccc2c(Cl)cc(Cl)c(O)c2n1`, the max response was -3.23%.
Consider `Nc1c2ccccc2nc2ccccc12`, for which the max response was -6.77%.
Regarding `NCC(=O)O`, the max response was found to be 5.73%.
As to `COC(=O)c1c(Cl)c(Cl)c(C(=O)OC)c(Cl)c1Cl`, the max response was 15.4%.
Consider `Cc1ncc(CO)c(CO)c1O`, for which the max response turned out to be 0.978%.
Still for that read-out and setting: the value for `OC(CCCN1CCCCC1)(c1ccccc1)c1ccccc1` was 10.3%; that for `Nc1ncnc2nc[nH]c12` was 12.7%.
On the same count and under the same terms, the value for `O=C(CCCCC(=O)Nc1c(I)cc(I)c(C(=O)O)c1I)Nc1c(I)cc(I)c(C(=O)O)c1I` was -3.67%; that for `C1N2CN3CN1CN(C2)C3` was -0.0775%; that for `O=C(O)/C=C(\CC(=O)O)C(=O)O` was -7.3%.
On the same count and under the same terms, the value for `CN(C(=O)C(Cl)Cl)c1ccc(OC(=O)c2ccco2)cc1` was -11.9%.

Still in this assay, the particulars now being: Drosophila S3 cells, BODIPY lipid droplet/cell ratio, laser cytometry; measured here: lipid channel max response; cells loaded with oleic acid.
Turning to `CCOC(=O)NNc1nncc2ccccc12`, the max response was -3.48%.
The same measure, in the same setting: under `COc1cccc2c1[C@@H]1CN(CCCCn3c(=O)[nH]c4c(sc5ncc(-c6ccccc6)nc54)c3=O)C[C@@H]1CO2` stands 9.55%.
Take `CCN(CC)CCOc1ccc(/C(=C(\Cl)c2ccccc2)c2ccccc2)cc1`: the max response came to 11.5%.
`Cn1cnc2c(NCc3ccccc3)nc(NCCO)nc21`: the max response is -34.7%.
As to `Brc1ccc([C@H]2CN3CCSC3=N2)cc1`, the max response was -7.25%.
`Cc1ccc2c(Cl)cc(Cl)c(O)c2n1`: the max response was 2.66%.
Take `Nc1c2ccccc2nc2ccccc12`: the max response is -18.9%.
Take `NCC(=O)O`: the max response came to 4.04%.
Turning to `COC(=O)c1c(Cl)c(Cl)c(C(=O)OC)c(Cl)c1Cl`, the max response worked out at 24.6%.
As for `Cc1ncc(CO)c(CO)c1O`, the max response is -0.91%.
For the compound `OC(CCCN1CCCCC1)(c1ccccc1)c1ccccc1`, the max response was found to be 9.61%.
Take `Nc1ncnc2nc[nH]c12`: the max response is 22.5%.
Consider `O=C(CCCCC(=O)Nc1c(I)cc(I)c(C(=O)O)c1I)Nc1c(I)cc(I)c(C(=O)O)c1I`, for which the max response is -4.34%.
On the same count and under the same terms, the value for `C1N2CN3CN1CN(C2)C3` was 6.42%.
Consider `O=C(O)/C=C(\CC(=O)O)C(=O)O`, for which the max response came out at 1.94%.
Same read-out and setting: the value for `CN(C(=O)C(Cl)Cl)c1ccc(OC(=O)c2ccco2)cc1` was -28.6%.
